Source: PubChem BioAssay (EPA / NIEHS)
Records with an inconclusive call do not appear. Activity calls are given as the source filed them. How the source made its calls: active means hit-call score of the fitted dose curve at least 0.9, where 1 is the maximum; inconclusive means response in the unintended direction; inactive means score below 0.9.

Assay: CCTE_Simmons_MITO_viability: CellTiter-Glo Viability Assessment for CCTE's HepG2 Seahorse XF Respirometric Screening Assay [post-hoc], Simmons Lab (AID 2284007);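 on AC50: cells exposed to chemical for 90 min before the ATP read; actives lower ATP signal relative to DMSO baseline meaning reduced viability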
Protocol: CCTE_Simmons_MITO is cell-based, respirometric assay using HepG2 cells and a Seahorse XF Analyzer to measure oxygen consumption rates over four temporal phases spanning a total of 72 minutes: pre-injection (pre-treatment), basal (following test compound injection), maximal (following FCCP uncoupler injection), and inhibited (following rotenone/antimycin A injection)CCTE_Simmons_MITO_viability is one of 4 assay components measured from the CCTE_Simmons_MITO assay. It is designed to make measurements of ATP content, a form of viability reporter, as detected with bioluminescence signals by Luciferase-coupled ATP quantitation technology. Data from the assay component CCTE_Simmons_MITO_viability was analyzed at the endpoint, CCTE_Simmons_MITO_viability, in the positive analysis fitting direction relative to DMSO as the negative control and baseline of activity. Using a type of viability reporter, measures of ATP content for loss-of-signal activity can be used to understand the viability. To generalize the intended target to other relatable targets, this assay endpoint is annotated to the cell cycle intended target family, where the subfamily is cytotoxicity.
Test chemicals were administered as a titrated series of 7 concentrations from 125 nM up to 100 uM [final] for 90 minutes prior to single endpoint detection. Three biological replicates of technical singles were run for every chemical concentration tested. Dimethylsulfoxide [DMSO] was used as the vehicle control. Dichlone [DCNQ] was used as the positive control and was administered as a titrated series of 8 concentrations from 10 nM up to 100 uM [final].
With `CCC(C)Nc1c([N+](=O)[O-])cc(C(C)(C)C)cc1[N+](=O)[O-]` (stereo unspecified) the outcome was “inactive”.
In the case of `Oc1ccc(Cl)cc1Cc1ccccc1`, the outcome was “inactive”.
For `CCOCN(C(=O)CCl)c1c(C)cccc1CC`, the outcome was “inactive”.
With `C#CCN1C(=O)COc2cc(F)c(N3C(=O)C4=C(CCCC4)C3=O)cc21` the outcome was “inactive”.
For `CC(C)(C)C(O)/C(=C\c1ccc(Cl)cc1Cl)n1cncn1` (stereo unspecified), the outcome was “inactive”.
With `COP(=S)(OC)Oc1ccc([N+](=O)[O-])cc1` the outcome was “inactive”.
In the case of `CCOC1Oc2ccc(OS(C)(=O)=O)cc2C1(C)C` (stereo unspecified), the outcome was “inactive”.
In the case of `N#Cc1c(Cl)c(Cl)c(Cl)c(C#N)c1Cl`, the AC50 was 20 µM (active).
For `CC1(c2ccc(Oc3ccccc3)cc2)OC(=O)N(Nc2ccccc2)C1=O` (stereo unspecified), the outcome was “inactive”.
For `CCCN(CCOc1c(Cl)cc(Cl)cc1Cl)C(=O)n1ccnc1`, the AC50 was 13.6 µM (active).
With `Oc1cc(Cl)ccc1Oc1ccc(Cl)cc1Cl` the outcome was “inactive”.
